{
  "source": "PubChem BioAssay (Tox21)",
  "note": "Inconclusive results are not listed. A number with no mark means an inactive call. Calls come from the whole dose curve; as a rule, active = well fitted activation curve with a large enough effect in the repeat runs; inconclusive = weak or mixed curves; inactive = flat fitted curve, though single readings scatter. % is set by controls: 0 for no effect and ±100 for the full control effect.",
  "data": [
    {"assay": "A CellTox Green Cytotoxicity Assay to monitor cytotoxicity in HepG2 cells - 24 hour (AID 1224878); note: nearly all actives have a fitted effect of over 45% in size", "conditions": "CellTox Green fluorescence; series mostly up to 76.8 µM; cytotoxicity: at the top concentration", "source_text": "National Center for Advancing Translational Sciences [NCATS]\nNIH Chemical Genomics Center [NCGC]\nU.S. Environmental Protection Agency [EPA]\nNational Institutes of Environmental Health Sciences [NIEHS]\nNational Toxicology Program [NTP]\nCell-based models are critical for drug discovery. Determining the natural cytotoxic effects resulting from test compounds is an essential research activity. A CellTox Green Cytotoxicity Assay to monitor cytotoxicity in real time of continues cell culture during 40 hours of the compound treatment was used to screen Tox21 10K library compounds in HepG2 cells. CellTox Green Cytotoxicity Assay is a nonlytic, homogeneous, biofluorescent method to measure cytotoxicity in cell culture after experimental manipulation. The assay system uses a proprietary asymmetric cyanine dye that is excluded from viable cells but preferentially stains the dead cell's DNA. […] Viable cells produce no appreciable increases in fluorescence. Therefore, the fluorescence signal produced by the binding interaction with dead cell DNA is proportional to cytotoxicity.\nThe mixture of HepG2 cell suspension and reagents were dispensed at 600cells/6 ul/well in 1536-well tissue culture treated black solid bottom plates using a Multidrop dispenser. After the assay plates were incubated at a 37 C/5% CO2 incubator for 5 hours, 23 nL of compounds dissolved in DMSO, positive and negative controls was transferred to the assay plate by a pintool work station. The plates were incubated at 37 C for 40 hours. The fluorescence intensity were measured at 0h, 8h, 16h, 24h, 32h and 40h time points using ViewLux plate reader during compound treatment.", "values": [
      {"smiles": "CCC(=O)c1ccc(Cl)cc1", "cytotoxicity": "1.27%"},
      {"smiles": "COP(=O)(OC)O/C(C)=C/C(=O)N(C)C", "cytotoxicity": "-13.7%"},
      {"smiles": "O=C(NC(=O)c1c(F)cccc1F)Nc1cc(Cl)c(F)c(Cl)c1F", "cytotoxicity": "-12.2%"},
      {"smiles": "Nc1c(Cl)c(F)nc(OCC(=O)O)c1Cl", "cytotoxicity": "-2.06%"},
      {"smiles": "COP(=O)(O)OC", "cytotoxicity": "1.27%"},
      {"smiles": "CN(C)C(=O)Oc1cc(OC(=O)N(C)C)cc(C(O)CNC(C)(C)C)c1", "note": "(stereo not given)", "cytotoxicity": "-2.32% [at 35.3 µM]"},
      {"smiles": "CN1COCN(Cc2cnc(Cl)s2)/C1=N\\[N+](=O)[O-]", "cytotoxicity": "-14.3%"},
      {"smiles": "Clc1nc(Cl)nc(Nc2ccccc2Cl)n1", "cytotoxicity": "-0.173%"},
      {"smiles": "CC(C)(C1CCC(O)CC1)C1CCC(O)CC1", "note": "(stereo not given)", "cytotoxicity": "20.4%"},
      {"smiles": "O=C(O)CBr", "cytotoxicity": "-5.87%"},
      {"smiles": "CCCC[N+](=O)[O-]", "cytotoxicity": "4.48%"},
      {"smiles": "CC1=C2[C@H]3OC(=O)[C@@H](C)[C@@H]3CC[C@@]2(C)C=CC1=O", "cytotoxicity": "-9.68% [at 35.3 µM]"},
      {"smiles": "CCC(CC)(CNC(=O)CCCO)c1cccc(OC)c1", "cytotoxicity": "-5.6% [at 35.3 µM]"},
      {"smiles": "CC(C)(O)C(Cl)(Cl)Cl", "cytotoxicity": "-4.14% [at 35.3 µM]"},
      {"smiles": "O=S1(=O)OCCO1", "cytotoxicity": "-2.29%"},
      {"smiles": "CC(C)(C)NC[C@H](O)c1ccc(O)cc1Cl", "cytotoxicity": "4.17% [at 35.3 µM]"},
      {"smiles": "C[N+]1(C)CCCCC1", "cytotoxicity": "-3.9%"},
      {"smiles": "O=P(O)(O)c1ccccc1", "cytotoxicity": "-17%"},
      {"smiles": "O=C(O)c1c(Cl)ccc2cc(Cl)cnc12", "cytotoxicity": "-9.69%"},
      {"smiles": "C=CCC1(C(C)CC)C(=O)NC(=O)NC1=O", "note": "(stereo not given)", "cytotoxicity": "1.12% [at 35.3 µM]"},
      {"smiles": "CNC(=O)Oc1ccccc1C(C)C", "cytotoxicity": "7.51%"},
      {"smiles": "CCOC(=O)CC(SP(=S)(OC)OC)C(=O)OCC", "note": "(stereo not given)", "cytotoxicity": "16.1% [at 35.3 µM]"},
      {"smiles": "COc1ccc2c(C(=O)c3ccc(Cl)cc3)c(C)n(CC(=O)O)c2c1", "cytotoxicity": "-20.2% [at 35.3 µM]"},
      {"smiles": "C(COCC1CO1)OCC1CO1", "note": "(stereo not given)", "cytotoxicity": "10.8%"},
      {"smiles": "CS(=O)(=O)Cl", "cytotoxicity": "5.43%"},
      {"smiles": "C[C@H](CN1CCOCC1)C(C(=O)N1CCCC1)(c1ccccc1)c1ccccc1", "cytotoxicity": "19%"},
      {"smiles": "CN(CCO)CCO", "cytotoxicity": "-0.0628%"},
      {"smiles": "[P]#[In]", "cytotoxicity": "-8.02%"},
      {"smiles": "CN(C)CCc1c[nH]c2cccc(OP(=O)(O)O)c12", "cytotoxicity": "-4.68%"},
      {"smiles": "C#CCOC(=O)/C=C(C)/C=C/CC(C)CCCC(C)C", "note": "(stereo not given)", "cytotoxicity": "-11.4%"},
      {"smiles": "N[C@@H](Cc1ccc(Oc2cc(I)c(O)c(I)c2)c(I)c1)C(=O)O", "cytotoxicity": "0.992% [at 35.3 µM]"},
      {"smiles": "CCCCCCCCBr", "cytotoxicity": "-15.8%"},
      {"smiles": "O=C(O)C(F)(F)C(F)(F)C(F)(F)C(F)(F)C(F)(F)C(F)(F)F", "cytotoxicity": "-7.49%"},
      {"smiles": "COC(=O)c1ccccc1CS(=O)(=O)NC(=O)Nc1nc(OC)cc(OC)n1", "cytotoxicity": "-0.139%"},
      {"smiles": "CCN1CCCC1CNC(=O)C(O)(c1ccccc1)c1ccccc1", "note": "(stereo not given)", "cytotoxicity": "2.52% [at 35.3 µM]"},
      {"smiles": "CC[C@@H](CO)NC(=O)[C@@H]1C=C2c3cccc4c3c(cn4C)C[C@H]2N(C)C1", "cytotoxicity": "0.417% [at 35.3 µM]"},
      {"smiles": "NC(=O)OCCCc1ccccc1", "cytotoxicity": "-4.62% [at 35.3 µM]"},
      {"smiles": "CNC(=O)O/N=C(/CSC)C(C)(C)C", "cytotoxicity": "8.31%"},
      {"smiles": "CCN[C@@H](C)Cc1ccccc1", "cytotoxicity": "-20.8%"},
      {"smiles": "NCC1(CC(=O)O)CCCCC1", "cytotoxicity": "-15.3% [at 35.3 µM]"}
    ]}
  ]
}
